{"source": "the OligoGym collection", "data": [{"biological_target": "KLK5", "test": "pooled miR-30 sensor sort-seq; sequence = guide strand", "details": "shRNA", "values": [{"sequence": "TTGATGGGTCTGACATCTTTAG", "sensor-assay potency score (higher = more potent)": -1.51}, {"sequence": "TGAACATTCTCAACATCTCTGG", "sensor-assay potency score (higher = more potent)": -0.405}, {"sequence": "TAGAGAGACACGGTCAGCCCAA", "sensor-assay potency score (higher = more potent)": 0.0597}, {"sequence": "TCTCGGGTAAGCATCCTCGCAC", "sensor-assay potency score (higher = more potent)": -0.337}, {"sequence": "ACTCTGAAAACTTTCTTCCTGC", "sensor-assay potency score (higher = more potent)": -0.332}, {"sequence": "TTTTCTGACTTAGCACGCTGAT", "sensor-assay potency score (higher = more potent)": -0.837}, {"sequence": "AACATTCTCAACATCTCTGGGA", "sensor-assay potency score (higher = more potent)": 0.475}, {"sequence": "TTTCTGACTTAGCACGCTGATA", "sensor-assay potency score (higher = more potent)": -1.58}, {"sequence": "TTGGGCCTTAGCAACAGCGCGG", "sensor-assay potency score (higher = more potent)": -0.877}, {"sequence": "TTCGTGTAGACACCCGGTCTGT", "sensor-assay potency score (higher = more potent)": -0.664}, {"sequence": "TTGATGATGCGGCTGCTGCTGT", "sensor-assay potency score (higher = more potent)": -0.719}]}, {"biological_target": "KPRP", "test": "pooled miR-30 sensor sort-seq; sequence = guide strand", "details": "shRNA", "values": [{"sequence": "TTGGTCTCCATGGCCATCCTGA", "sensor-assay potency score (higher = more potent)": -0.799}, {"sequence": "TAGTTGTTGCAGGTAGCCCTTG", "sensor-assay potency score (higher = more potent)": -0.668}, {"sequence": "TAGCCCTTGACTGAAACTGGGG", "sensor-assay potency score (higher = more potent)": -0.902}, {"sequence": "TCTTAGACTGACATTGAGCCTG", "sensor-assay potency score (higher = more potent)": -0.234}, {"sequence": "TACTGAGGGAAACAGCTGCTGT", "sensor-assay potency score (higher = more potent)": -0.994}, {"sequence": "AATCTCAACAGGACACCTCTGT", "sensor-assay potency score (higher = more potent)": 0.644}, {"sequence": "TTTCTGTATAACAAACTGGAGC", "sensor-assay potency score (higher = more potent)": -1.23}, {"sequence": "TTGAACCACCACTTGGCTCTGG", "sensor-assay potency score (higher = more potent)": 0.211}, {"sequence": "TAGACTGGCACTTCACCTGTGT", "sensor-assay potency score (higher = more potent)": 0.425}, {"sequence": "TTGTCGTGGTAGAGGACGCGGG", "sensor-assay potency score (higher = more potent)": -1.43}]}]}
